What all share (assay): NCI-60 one-dose screen, 48 h (100 = growth as untreated, 0 = no growth, -100 = all killed)
One experiment concerns HCT-15 colon. The note with it: 10 µM unless noted.
Another experiment has as its system HT29 colon. As to conditions: 10 µM unless noted.
Another experiment deals with SNB-75 CNS. The note with it: 10 µM unless noted.
For another experiment, the system named is SNB-19 CNS. As to conditions: 10 µM unless noted.
Another experiment has as its system U251 CNS. The note with it: 10 µM unless noted.
The subject of the next experiment is PC-3 prostate. As to conditions: 10 µM unless noted.
The next experiment deals with SK-MEL-5 melanoma. The note with it: 10 µM unless noted.
A further experiment relates to LOX IMVI melanoma. As to conditions: 10 µM unless noted.
The subject of another experiment is SK-MEL-28 melanoma. As to conditions: 10 µM unless noted.
Another experiment concerns SK-MEL-2 melanoma. As to conditions: 10 µM unless noted.
Another experiment deals with EKVX NSCLC. As to conditions: 10 µM unless noted.
The test system of another experiment is SN12C renal. As to conditions: 10 µM unless noted.
The test system of the next experiment is UO-31 renal. As to conditions: 10 µM unless noted.
For a further experiment, the system named is TK-10 renal. As to conditions: 10 µM unless noted.
The next experiment relates to ACHN renal. The note with it: 10 µM unless noted.
A further experiment deals with A498 renal. The note with it: 10 µM.
A further experiment deals with HL-60(TB) leukemia. The note with it: 10 µM unless noted.
Another experiment has as its system CCRF-CEM leukemia. As to conditions: 10 µM unless noted.
For another experiment, the system named is CAKI-1 renal. As to conditions: 10 µM unless noted.

Each structure is given as a SMILES string. This is part of a sample that, as a whole, favours compounds with a hit. Of some 83,000 tested, about 20% had one in any assay.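 Activity criterion: percent growth below 10, measured after cells in 96-well plates were exposed to a single compound concentration for 48 hours.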 Values without a mark were called inactive. Activity calls are given as the source filed them.

On to `Fc1ccc2c(c1)c(-c1nc(-c3c[nH]c4ncccc34)cs1)cn2CCN1CCOCC1`, for which the growth in the experiment on HCT-15 colon is 27.2%; in the experiment on HT29 colon, 47.7%; in the experiment with SNB-75 CNS, 32.9%; in the experiment on SNB-19 CNS, 63.7%; with U251 CNS it was 51.7%; in the experiment with PC-3 prostate it was 23.3%. Further, the growth in the experiment on SK-MEL-5 melanoma is 32.2%; in the experiment with LOX IMVI melanoma, 56.7%; with SK-MEL-28 melanoma, 75.8%; in the experiment on SK-MEL-2 melanoma, 67.4%; with EKVX NSCLC, 32.8%; in the experiment on SN12C renal, 65.8%. For the same compound, the growth in the experiment on UO-31 renal was 25.5%; with TK-10 renal it was 64.1%; in the experiment on ACHN renal, 48.3%; in the experiment with A498 renal, 74.1%; in the experiment with HL-60(TB) leukemia, 48.1%; with CCRF-CEM leukemia, 35.2%.

In the case of `CC[C@H](C)[C@H](NC(=O)N[C@@H](C)c1ccccc1)C(=O)N(C)[C@H](C[C@@H](OC(C)=O)c1nc(C(=O)N[C@@H](Cc2ccccc2)C[C@H](C)C(=O)OC)cs1)C(C)C`, the growth was 12.3% in the experiment on HCT-15 colon; -24.4% (active) with HT29 colon; -0.0971% (active) in the experiment with SNB-75 CNS; 56.7% in the experiment with SNB-19 CNS; 13.1% in the experiment on U251 CNS; 22.6% in the experiment on PC-3 prostate. Also, the growth with SK-MEL-5 melanoma was -33.7% (active); in the experiment with LOX IMVI melanoma, 18%; in the experiment on SK-MEL-28 melanoma, 44.6%; in the experiment with SK-MEL-2 melanoma, -14.9% (active); with EKVX NSCLC it was 36.7%; in the experiment on SN12C renal, 39.9%. Also, the growth was 28.5% in the experiment on UO-31 renal; 21.5% in the experiment with ACHN renal; -4.53% (active) with A498 renal; -16.9% (active) in the experiment on HL-60(TB) leukemia; 10.7% in the experiment with CCRF-CEM leukemia.

As to `O=[N+]([O-])c1c(Br)sc(Br)c1[N+](=O)[O-]`, the growth is -13.9% (active) in the experiment on HCT-15 colon; -58% (active) in the experiment on HT29 colon; 63.1% with SNB-75 CNS; 76% in the experiment with SNB-19 CNS; -31% (active) with U251 CNS; 67.5% in the experiment with PC-3 prostate. Further, the growth with SK-MEL-5 melanoma was 51.4%; with LOX IMVI melanoma, -65.3% (active); in the experiment with SK-MEL-28 melanoma, 57.3%; with SK-MEL-2 melanoma, -20.9% (active); with EKVX NSCLC, 72.5%; in the experiment with SN12C renal it was 30%. Besides, the growth with UO-31 renal is -65.7% (active); with TK-10 renal, -78.3% (active); in the experiment with ACHN renal, -56.4% (active); in the experiment with A498 renal, 111%; with HL-60(TB) leukemia, -11.2% (active); with CCRF-CEM leukemia, -18.9% (active).

For `Cc1cc(-c2nc3cc(F)ccc3[se]2)cc(F)c1N`, the growth in the experiment with HCT-15 colon is 38.2%; in the experiment on HT29 colon it was 62.5%; with SNB-75 CNS, 91.9%; with SNB-19 CNS it was 97.2%; in the experiment on U251 CNS, 98.7%; with PC-3 prostate, 72.7%. Moreover, the growth with SK-MEL-5 melanoma was 81%; in the experiment with LOX IMVI melanoma, 90%; with SK-MEL-28 melanoma it was 121%; with SK-MEL-2 melanoma, 101%; with EKVX NSCLC, 66.4%; with SN12C renal, 95.5%. The growth was 55.8% in the experiment on UO-31 renal; 57.6% in the experiment with TK-10 renal; 79% in the experiment with ACHN renal; 74.8% in the experiment with A498 renal; 87.2% in the experiment with HL-60(TB) leukemia; 85.2% in the experiment on CCRF-CEM leukemia.

Regarding `c1ccc(COc2ccc3[nH]cc(CCN(Cc4ccccc4)Cc4ccccc4)c3c2)cc1`, the growth in the experiment on HCT-15 colon is 47.2%; in the experiment with HT29 colon it was 83.5%; with SNB-75 CNS, 89.2%; with SNB-19 CNS, 104%; in the experiment with U251 CNS it was 81.6%; in the experiment with PC-3 prostate it was 57.7%. For the same compound, the growth in the experiment with SK-MEL-5 melanoma is 88.3%; in the experiment with LOX IMVI melanoma it was 81.8%; in the experiment on SK-MEL-28 melanoma it was 104%; in the experiment on SK-MEL-2 melanoma, 93.6%; in the experiment on EKVX NSCLC, 82.8%; in the experiment with SN12C renal it was 86.3%. Also, the growth is 60.3% with UO-31 renal; 109% in the experiment on TK-10 renal; 97.1% in the experiment on ACHN renal; 71.8% with CAKI-1 renal; 105% in the experiment with A498 renal; 73.8% in the experiment on CCRF-CEM leukemia.

In the case of `COC(=O)[C@@H](C)C[C@H](Cc1ccccc1)NC(=O)c1nc([C@@H](C[C@H](C(C)C)N(C)C(=O)[C@@H](NC(=O)[C@H]2C[C@H](O)CCN2C)C(C)C)OC(C)=O)sc1C(C)C`, the growth was 2.8% (active) in the experiment on HCT-15 colon; -15.3% (active) in the experiment with HT29 colon; -9.05% (active) in the experiment with SNB-75 CNS; 16.5% in the experiment on SNB-19 CNS; 7.85% (active) in the experiment on U251 CNS; 21.5% in the experiment on PC-3 prostate. The growth was -24% (active) with SK-MEL-5 melanoma; 8.19% (active) in the experiment on LOX IMVI melanoma; 44.8% in the experiment on SK-MEL-28 melanoma; 12.4% in the experiment on SK-MEL-2 melanoma; 35.2% in the experiment on EKVX NSCLC; 7.67% (active) in the experiment with SN12C renal. In addition, the growth with UO-31 renal was 12.5%; in the experiment on TK-10 renal, 27.5%; in the experiment on ACHN renal it was 10.8%; with CAKI-1 renal it was 23.8%; in the experiment on HL-60(TB) leukemia it was -42.3% (active); in the experiment on CCRF-CEM leukemia, 4.78% (active).

On to `ClCCN(CCCl)c1nc(Cl)c(C2CC(c3ccccc3)=NN2c2cc(Cl)cc(Cl)c2)s1` (stereo not drawn), for which the growth is 104% with HCT-15 colon; 101% with HT29 colon; 96.4% in the experiment on SNB-75 CNS; 98.7% in the experiment with SNB-19 CNS; 99.4% in the experiment with U251 CNS; 93.7% with PC-3 prostate. In addition, the growth in the experiment on SK-MEL-5 melanoma was 102%; in the experiment with LOX IMVI melanoma it was 99.2%; in the experiment on SK-MEL-2 melanoma, 103%; in the experiment with EKVX NSCLC it was 101%; with SN12C renal, 95.2%; in the experiment on UO-31 renal, 89.6%. The growth is 109% with TK-10 renal; 96.1% in the experiment with ACHN renal; 83.4% in the experiment on CAKI-1 renal; 116% with A498 renal; 105% with HL-60(TB) leukemia; 102% in the experiment on CCRF-CEM leukemia.

In the case of `C=C1C[C@](OC)([C@H](O)C(=O)N[C@@H](OC)[C@@H]2C[C@@H](O)C(C)(C)[C@@H](C[C@@H](COC)OC)O2)O[C@H](C)[C@@H]1C`, the growth is -51.3% (active) in the experiment with HCT-15 colon; -68.7% (active) with HT29 colon; -100% (active) in the experiment with SNB-75 CNS; -10.7% (active) in the experiment on SNB-19 CNS; -61.9% (active) in the experiment with U251 CNS; -25.5% (active) with PC-3 prostate. The growth was -100% (active) with SK-MEL-5 melanoma; -81.8% (active) with LOX IMVI melanoma; -64.8% (active) in the experiment on SK-MEL-2 melanoma; -33.9% (active) in the experiment with EKVX NSCLC; -29.9% (active) in the experiment with SN12C renal; -61.7% (active) with UO-31 renal. Also, the growth in the experiment on TK-10 renal was -36% (active); with ACHN renal, -84.6% (active); in the experiment on CAKI-1 renal it was -39.7% (active); in the experiment with A498 renal it was -87.1% (active); in the experiment on HL-60(TB) leukemia, -52% (active); in the experiment on CCRF-CEM leukemia, -24.3% (active).

The record behind these values is PubChem BioAssay (NCI).
